The source of these data is PubChem BioAssay (NCATS).

Inconclusive results are not listed. Calls of active or inactive are those of the source. Unless noted, no rule for the calls is given here.

The nature of assay [1]: qHTS profiling for inhibitors of Plasmodium falciparum (3D7) proliferation (AID 743322).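 Also: infected erythrocytes exposed to compound for 72 h before lysis; 100% = DMSO vehicle wells and 0% = 0.29 µM artemisinin.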 As to conditions: P. falciparum 3D7 proliferation; at 28.7 µM (top of the series). An outline of the steps:
(§1)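 Parasite DNA was quantified by SYBR Green I fluorescence (ex 485, em 535 nm) after overnight lysis in saponin/Triton buffer at room temperature. Cultures at 0.3% parasitemia and 2.5% hematocrit were first exposed to compound for 72 h at 37 C; signals were normalised to artemisinin (0.29 uM) and vehicle wells.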
Background: In qHTS, concentration-response curves come from the screen itself.

The nature of assay [2]: qHTS profiling for inhibitors of Plasmodium falciparum (DD2) proliferation (AID 743323). To be noted: lower = more inhibition; at 28.7 µM (top of the series). In a few lines: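 Parasite proliferation measured via DNA-dye fluorescence, as uninfected erythrocytes lack DNA. Cultures at 0.3% parasitemia and 2.5% hematocrit incubated 72 h with compound; signal scaled between vehicle and 0.29 uM artemisinin wells.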

Assay [3] can be described thus: qHTS profiling for inhibitors of Plasmodium falciparum (HB3) proliferation (AID 743324; active = well fitted curve in the direction sought with a large enough effect; an effect the other way counts as inactive or inconclusive;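 also: 100% = DMSO vehicle wells and 0% = artemisinin-treated control wells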). As to conditions: Plasmodium falciparum HB3 blood-stage proliferation; at 28.7 µM (top of the series). An outline of the steps:
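SYBR Green fluorescence (485 ex/535 em) of lysed cultures, incubated overnight at room temperature in the dark, quantifies parasite DNA. Infected erythrocytes at 0.3% parasitemia and 2.5% hematocrit were exposed 72 h; values normalized to DMSO and 0.29 uM artemisinin controls.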

The nature of assay [4]: qHTS profiling of the MIPE4 collection as inhibitors of Plasmodium falciparum (3D7) proliferation (AID 743344). As to conditions: P. falciparum 3D7 in erythrocytes, SYBR Green DNA fluorescence, 72 h; at 28.5 µM (top of the series) unless noted. An outline of the steps: as §1
Assay [5] can be described thus: qHTS profiling of the MIPE4 collection as inhibitors of Plasmodium falciparum (DD2) proliferation (AID 743345). To be noted: P. falciparum Dd2 in erythrocytes, SYBR Green DNA, 72 h; at 28.5 µM (top of the series) unless noted. An outline of the steps: as §1
The nature of assay [6]: qHTS profiling of the MIPE4 collection as inhibitors of Plasmodium falciparum (DD2) proliferation (Rep 2) (AID 743346). As to conditions: P. falciparum Dd2 in erythrocytes, SYBR Green DNA, 72 h; at 28.5 µM (top of the series) unless noted. In a few lines: as §1
Assay [7] is described as follows: High-throughput drug toxicity screening in the BPDCN cell line Gen2.2 (AID 1224824).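 Also: cells exposed to compounds for 48 h before reading.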 To be noted: Gen2.2 BPDCN cells; at 45.8 µM (top of the series) unless noted. An outline of the steps: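 Seed 500 exponentially growing Gen2.2 cells/well; add compounds by pin tool; incubate 48 h, 37 °C, 5% CO2; add CellTiter-Glo, 15 min RT; read luminescence. % activity vs DMSO (100%) and bortezomib (0%).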

The nature of assay [8]: High-throughput drug toxicity screening in the BPDCN cell line Cal-1 (AID 1224825). As to conditions: Cal-1 BPDCN cell viability, qHTS; at 45.8 µM (top of the series) unless noted. An outline of the steps: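 CellTiter-Glo luminescence after 48 h compound exposure; percent activity scaled with DMSO as 100% and bortezomib (9.2 uM final) as 0%. Cal-1 cells seeded at 500/well in RPMI, 10% FBS, no phenol red.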

Assay [9] can be described thus: qHTS profiling of the MIPE4 collection as inhibitors of Plasmodium falciparum (HB3) proliferation (AID 743347).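 Also: plate controls were DMSO vehicle wells for no effect and artemisinin wells for full effect.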 To be noted: P. falciparum HB3 in erythrocytes, SYBR Green DNA, 72 h; at 28.5 µM (top of the series) unless noted. An outline of the steps:
as §1

The nature of assay [10]: qHTS assay for cell viability of the p53RE-bla HCT-116 cell line (AID 743292; active = well fitted curve in the direction sought with a large enough effect; an effect the other way counts as inactive or inconclusive; also: % is scaled to controls: 0 for no effect and ±100 for the full control effect; nearly all actives have a fitted effect of over 55% in size). In a few lines:
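CellSensor p53RE-bla HCT-116 cells (4,000/well) pre-incubated 5 h at 37 C, then exposed to compounds in DMSO for 16 h at 37 C. Viability read as ATP content by CellTiter-Glo luminescence after 30 min at room temperature.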

For `CC1(C)OC2=C(C(=O)c3ccccc3C2=O)[C@H](NCc2ccccc2)[C@H]1O`, in assay [1], the remaining parasite growth % (stronger effect = lower value) is -2.33%. Moreover, the activity, percent of control in [2] stood at 0.336%. The remaining proliferation (% of control), lower = more inhibition in [3] was -1.28%. The parasite growth, % of DMSO control in assay [4] was determined as 6.23%. In assay [5], this compound returned a parasite growth remaining, % of DMSO control (lower = more inhibition) of 7.16%. Also, the parasite growth, % of control (lower = inhibition) in assay [6] was found to be 6.48%. Also, the cell viability, % of control (lower = more cytotoxic) in assay [7] was 12%. Further, the viability (% of control) in [8] turned out to be 8.3%.

`CN1CC[C@@H](c2c(O)cc(O)c3c(=O)cc(-c4ccccc4Cl)oc23)[C@@H](O)C1`: the remaining parasite growth % (stronger effect = lower value) in assay [1] turned out to be 3.4%. For the same compound, the activity, percent of control in [2] turned out to be 4.17%. The remaining proliferation (% of control), lower = more inhibition in assay [3] came to 4.58%. The same compound registered a parasite growth, % of DMSO control in assay [4] of 8.91%. The compound further showed a parasite growth remaining, % of DMSO control (lower = more inhibition) in assay [5] of 13.5%. The parasite growth, % of control (lower = inhibition) in assay [6] was 9.93%. Moreover, the growth, % of control in [9] amounted to 11.3%. The cell viability, % of control (lower = more cytotoxic) in assay [7] was determined as 7.16%. The viability (% of control) in assay [8] is 5.59%.

In the case of `CCOC(=O)C1=C(C)NC2=C(C(=O)CC(C)(C)C2)C1c1ccc(-c2ccccc2)cc1` (centres undefined), the cell viability, % of control (lower = more cytotoxic) in assay [7] was 5.24%. Further, in assay [8], the viability (% of control) came to 4.47%.

As for `COC(=O)[C@]12CCC(C)(C)C[C@@H]1[C@@H]1C(=O)C=C3[C@@]4(C)C=C(C#N)C(=O)C(C)(C)[C@@H]4CC[C@@]3(C)[C@]1(C)CC2`, in [1], the remaining parasite growth % (stronger effect = lower value) worked out at 0.25%. In [2], the activity, percent of control is 0.779%. For the same compound, the remaining proliferation (% of control), lower = more inhibition in [3] stood at 2.29%. The compound further had a parasite growth, % of DMSO control in assay [4] of 13.9%. In assay [5], the parasite growth remaining, % of DMSO control (lower = more inhibition) was determined as 7.23%. Moreover, in assay [6], the parasite growth, % of control (lower = inhibition) is 25.5%. Besides, the growth, % of control in assay [9] amounted to 11.3%. For the same compound, the cell viability, % of control (lower = more cytotoxic) in assay [7] stood at 3.73%. Moreover, the viability (% of control) in [8] was 2.87%.

For the compound `C=CC(=O)N1CCC[C@@H](n2nc(-c3ccc(Oc4ccccc4)cc3)c3c(N)ncnc32)C1`, the cell viability, % of control (lower = more cytotoxic) in assay [7] was determined as 43.2%. Besides, in assay [8], the viability (% of control) was 6.59%.

Regarding `CS(=O)(=O)N1CCN(Cc2cc3nc(-c4cccc5[nH]ncc45)nc(N4CCOCC4)c3s2)CC1`, the cell viability, % of control (lower = more cytotoxic) in assay [7] came to 27.2%. Also, the viability (% of control) in assay [8] amounted to 27.7%.

As to `COC(=O)C[C@](O)(CCCC(C)(C)O)C(=O)O[C@@H]1C(OC)=C[C@]23CCCN2CCc2cc4c(cc2[C@H]13)OCO4`, the cell viability, % of control (lower = more cytotoxic) in assay [7] was 131%. Besides, in assay [8], the viability (% of control) stood at 134%.

Consider `Cc1cn2c(-c3cn[nH]c3)cnc2c(Nc2ccc(C(=O)N3CCNCC3)cc2F)n1`, for which the remaining parasite growth % (stronger effect = lower value) in [1] worked out at 19.1%. Moreover, the activity, percent of control in [2] was 12.6%. Further, the remaining proliferation (% of control), lower = more inhibition in assay [3] is 11.9%. Also, the parasite growth, % of DMSO control in [4] turned out to be 5.87%. Further, in [5], the parasite growth remaining, % of DMSO control (lower = more inhibition) came out at 11.4%. For the same compound, the parasite growth, % of control (lower = inhibition) in assay [6] was found to be 11.4%. Further, in assay [9], the growth, % of control came out at 3.68%. Further, the cell viability, % of control (lower = more cytotoxic) in assay [7] was 99.1%. Moreover, the viability (% of control) in [8] is 28.2%.

For the compound `Nc1nc(Nc2ccc(S(N)(=O)=O)cc2)nn1C(=O)c1c(F)cccc1F`, the remaining parasite growth % (stronger effect = lower value) in [1] worked out at 14.8%. For the same compound, the activity, percent of control in [2] was found to be 9.84%. In assay [3], the remaining proliferation (% of control), lower = more inhibition was determined as 10.9%. Moreover, in assay [4], the parasite growth, % of DMSO control stood at 16.5%. In addition, in assay [5], the parasite growth remaining, % of DMSO control (lower = more inhibition) came out at 11.8%. Further, the parasite growth, % of control (lower = inhibition) in assay [6] was found to be 14.1%. Further, the growth, % of control in [9] amounted to 9.06%. The cell viability, % of control (lower = more cytotoxic) in [7] came to 13.3%. The viability (% of control) in assay [8] stood at 6.01%.

`O=c1[nH]nc(Sc2ncc([N+](=O)[O-])s2)n1-c1ccc2c(c1)OCCO2`: in assay [1], the remaining parasite growth % (stronger effect = lower value) worked out at 21%. Further, the activity, percent of control in assay [2] was found to be 65.9%. The remaining proliferation (% of control), lower = more inhibition in assay [3] worked out at 3.82%. In [4], this compound gave a parasite growth, % of DMSO control of 59.7%. In [5], this compound registered a parasite growth remaining, % of DMSO control (lower = more inhibition) of 64.7%. Further, the parasite growth, % of control (lower = inhibition) in assay [6] was 60.1%. The growth, % of control in assay [9] is 62.4%. For the same compound, the cell viability, % of control (lower = more cytotoxic) in [7] is 3.22%. In assay [8], the viability (% of control) amounted to 2.62%.

Turning to `CC(=O)OCC(=O)[C@@]1(O)[C@H](C)C[C@H]2[C@@H]3C=C(C)C4=Cc5c(cnn5-c5ccccc5)C[C@]4(C)[C@@H]3[C@@H](O)C[C@@]21C`, the remaining parasite growth % (stronger effect = lower value) in [1] is -0.774%. Moreover, the activity, percent of control in assay [2] is -0.0557%. The remaining proliferation (% of control), lower = more inhibition in assay [3] was -1.72%. In addition, the parasite growth, % of DMSO control in assay [4] worked out at 6.78%. This compound also showed a parasite growth remaining, % of DMSO control (lower = more inhibition) in [5] of 6.63%. For the same compound, the parasite growth, % of control (lower = inhibition) in assay [6] worked out at 21.4%. In addition, the growth, % of control in assay [9] worked out at 10.8%. Further, the cell viability, % of control (lower = more cytotoxic) in [7] is 102%. For the same compound, the viability (% of control) in assay [8] was 45.8%.

Take `O=C(O)CCCc1c[nH]c2ccccc12`: the compound was classed as inactive in [10]. The same compound registered a parasite growth, % of DMSO control in assay [4] of 102%. This compound also returned a parasite growth remaining, % of DMSO control (lower = more inhibition) in assay [5] of 20.4%. The parasite growth, % of control (lower = inhibition) in assay [6] worked out at 142%. The same compound came in with a growth, % of control in assay [9] of 102%. Besides, in [7], the cell viability, % of control (lower = more cytotoxic) stood at 90.6%. The viability (% of control) in assay [8] is 32.3%.

Take `Nc1nc(-c2nn(Cc3ccccc3F)c3ncccc23)nc(N)c1N1CCOCC1`: the cell viability, % of control (lower = more cytotoxic) in assay [7] came to 199%. Besides, in assay [8], the viability (% of control) is 101%.
